The campaign covered roughly 5,500 compounds. About 2,000 (36%) were called active. Roughly 18% stayed inconclusive and do not appear here. This is one part of the list. Values without a mark were called inactive. Rule as the data show it: active = normalized growth mostly below about 0.91 (no sharp cut-off); inconclusive = no clear call, values can overlap the other calls; inactive = mostly above about 0.92.
Test: chemical genetic growth profiling, strain panel (AID 1159580);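 also: tested at 20 µM; growth read once vehicle control cultures reached saturation at 30 °C; 1 = growth at the plate median or of vehicle wells; lower values mean less growth of the strain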
Conditions: S. cerevisiae deletion strains, growth OD

## O=c1c2cc(O)c(O)cc2oc2cc(O)c(C3O[C@H](CO)[C@H](O)[C@@H](O)[C@H]3O)c(O)c12 (stereo not given in full)
Locus YAL021C, strain ccr4, active compounds read low
  normalized growth: 1.01
Locus YAL026C, strain drs2, active compounds read low
  normalized growth: 1.02
Locus YAL030W, strain snc1, active compounds read low
  normalized growth: 1.02
Locus YBL061C, strain skt5, active compounds read low
  normalized growth: 1.03
Locus YBR009C, strain hhf1, active compounds read low
  normalized growth: 1.08
Locus YBR023C, strain chs3, active compounds read low
  normalized growth: 1.02
Locus YBR171W, strain sec66, active compounds read low
  normalized growth: 1.02
Locus YBR231C, strain swc5, active compounds read low
  normalized growth: 1.03
Locus YBR279W, strain paf1, active compounds read low
  normalized growth: 1.01
Locus YCL011C, strain gbp2, active compounds read low
  normalized growth: 1.04
Locus YCL016C, strain dcc1, active compounds read low
  normalized growth: 1.02
Locus YCL061C, strain MRC1, active compounds read low
  normalized growth: 1.02
Locus YCL069W, strain vba3, active compounds read low
  normalized growth: 1.02
Locus YCR088W, strain abp1, active compounds read low
  normalized growth: 1.03
Locus YDL005C, strain med2, active compounds read low
  normalized growth: 1.04
Locus YDL040C, strain nat1, active compounds read low
  normalized growth: 1.02
Locus YDR001C, strain nth1, active compounds read low
  normalized growth: 1.02
Locus YDR069C, strain doa4, active compounds read low
  normalized growth: 1.03
Locus YDR137W, strain rgp1, active compounds read low
  normalized growth: 1.04
Locus YDR159W, strain sac3, active compounds read low
  normalized growth: 1.11
Locus YDR195W, strain ref2
  normalized growth: 1.12
Locus YDR297W, strain sur2, active compounds read low
  normalized growth: 1.04
Locus YDR334W, strain swr1, active compounds read low
  normalized growth: 1.01
Locus YDR335W, strain msn5, active compounds read low
  normalized growth: 1.01
Locus YDR392W, strain spt3, active compounds read low
  normalized growth: 1.07
Locus YEL003W, strain gim4, active compounds read low
  normalized growth: 1.02
Locus YEL037C, strain rad23, active compounds read low
  normalized growth: 1.02
Locus YEL061C, strain CIN8 (second series), active compounds read low
  normalized growth: 1.02
Locus YER015W, strain faa2, active compounds read low
  normalized growth: 1
Locus YER016W, strain bim1, active compounds read low
  normalized growth: 1.04
Locus YER111C, strain swi4, active compounds read low
  normalized growth: 1.03
Locus YER155C, strain BEM2 (second series), active compounds read low
  normalized growth: 1.12
Locus YFR010W, strain ubp6, active compounds read low
  normalized growth: 1.02
Locus YGL167C, strain pmr1, active compounds read low
  normalized growth: 1.03
Locus YGL173C, strain kem1, active compounds read low
  normalized growth: 1.03
Locus YGL227W, strain vid30, active compounds read low
  normalized growth: 1.04
Locus YGL240W, strain doc1, active compounds read low
  normalized growth: 1.14 [resistant] (active)
Locus YGL253W, strain hxk2, active compounds read low
  normalized growth: 0.986
Locus YHR013C, strain ard1, active compounds read low
  normalized growth: 1
Locus YHR027C, strain rpn1, active compounds read low
  normalized growth: 1.01
Locus YHR030C, strain SLT2, active compounds read low
  normalized growth: 0.973
Locus YHR079C, strain IRE1, active compounds read low
  normalized growth: 0.982
Locus YHR142W, strain chs7, active compounds read low
  normalized growth: 0.945
Locus YJL092W, strain hpr5, active compounds read low
  normalized growth: 1.03
Locus YJL095W, strain BCK1 (second series), active compounds read low
  normalized growth: 1.02
Locus YJL095W, strain BCK1, active compounds read low
  normalized growth: 1.03
Locus YJL115W, strain asf1, active compounds read low
  normalized growth: 1.01
Locus YJL129C, strain trk1, active compounds read low
  normalized growth: 0.999
Locus YJL154C, strain vps35, active compounds read low
  normalized growth: 1.02
Locus YJL164C, strain tpk1, active compounds read low
  normalized growth: 0.98
Locus YJL166W, strain qcr8, active compounds read low
  normalized growth: 0.993
Locus YJL187C, strain SWE1, active compounds read low
  normalized growth: 1.02
Locus YJR066W, strain TOR1, active compounds read low
  normalized growth: 0.937
Locus YKL160W, strain elf1, active compounds read low
  normalized growth: 0.988
Locus YKR026C, strain gcn3, active compounds read low
  normalized growth: 1.02
Locus YKR091W, strain srl3, active compounds read low
  normalized growth: 1.03
Locus YLL001W, strain dnm1, active compounds read low
  normalized growth: 1.04
Locus YLL026W, active compounds read low
  normalized growth: 1.02
Locus YLL041C, strain sdh2, active compounds read low
  normalized growth: 1.01
Locus YLR027C, strain aat2, active compounds read low
  normalized growth: 1.01
Locus YLR113W, strain HOG1, active compounds read low
  normalized growth: 1.1
Locus YLR221C, strain rsa3, active compounds read low
  normalized growth: 0.985
Locus YLR258W, strain gsy2, active compounds read low
  normalized growth: 1.06
Locus YLR262C, strain YPT6 (second series), active compounds read low
  normalized growth: 1.02
Locus YLR320W, strain mms22, active compounds read low
  normalized growth: 1.07
Locus YLR342W, strain FKS1, active compounds read low
  normalized growth: 1.03
Locus YLR357W, strain rsc2, active compounds read low
  normalized growth: 1.01
Locus YLR370C, strain arc18, active compounds read low
  normalized growth: 1.01
Locus YLR384C, strain iki3, active compounds read low
  normalized growth: 1.01
Locus YML120C, strain ndi1, active compounds read low
  normalized growth: 1
Locus YMR058W, strain fet3, active compounds read low
  normalized growth: 1.01
Locus YMR125W, strain sto1, active compounds read low
  normalized growth: 1.07
Locus YMR129W, active compounds read low
  normalized growth: 1.02
Locus YMR205C, strain PFK2, active compounds read low
  normalized growth: 1.13 [resistant] (active)
Locus YMR231W, strain pep5, active compounds read low
  normalized growth: 1.02
Locus YNL071W, strain lat1, active compounds read low
  normalized growth: 1.02
Locus YNL183C, strain NPR1, active compounds read low
  normalized growth: 0.98
Locus YNL209W, strain ssb2, active compounds read low
  normalized growth: 0.986
Locus YNL248C, strain rpa49, active compounds read low
  normalized growth: 0.992
Locus YNL322C, strain KRE1 (second series), active compounds read low
  normalized growth: 1.02
Locus YNR049C, strain mso1, active compounds read low
  normalized growth: 1.03
Locus YOR001W, strain rrp6, active compounds read low
  normalized growth: 0.981
Locus YOR070C, strain gyp1, active compounds read low
  normalized growth: 0.999
Locus YOR080W, strain dia2, active compounds read low
  normalized growth: 1.03
Locus YOR083W, strain WHI5, active compounds read low
  normalized growth: 0.968
Locus YOR106W, strain vam3, active compounds read low
  normalized growth: 0.887
Locus YOR231W, strain MKK1, active compounds read low
  normalized growth: 0.988
Locus YOR265W, strain rbl2, active compounds read low
  normalized growth: 1.01
Locus YOR270C, strain vph1, active compounds read low
  normalized growth: 0.938
Locus YOR290C, strain snf2, active compounds read low
  normalized growth: 0.995
Locus YPL051W, strain arl3, active compounds read low
  normalized growth: 0.961
Locus YPL078C, strain atp4, active compounds read low
  normalized growth: 0.969
Locus YPL106C, strain sse1, active compounds read low
  normalized growth: 1.05
Locus YPL240C, strain hsp82, active compounds read low
  normalized growth: 0.997
Locus YPL256C, strain CLN2, active compounds read low
  normalized growth: 1
